Measurements published in the supplement of paper PMC6555819.

Assays:
Assay in all cases: PBM binding z-score (relative to random genomic background probes); higher = stronger binding; sequences stand for … in GC…GCGATTGACAGCGTAGAATGAAGG
[1] = system: RARb homodimer (NR concentration 270 nM)
Procedure, shortened: (§1)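 Random background probes are the reference for binding z-scores. These scores derive from regression-normalized fluorescence on custom Agilent 4×180K protein-binding microarrays incubated 1 h with ligand-free nuclear receptor dimers. Binding was detected with antibodies against each partner (one per run).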

[2] = system: RARg:RXRa (NR concentration 270 nM, RXRa partner concentration 90 nM)
Procedure, shortened: as §1

[3] = system: RARg homodimer (NR concentration 270 nM)
Procedure, shortened: as §1

[4] = system: RXRa DBDmut IVT, anti-RXR (DBD mutation: RXRa K156A/R161A, NR concentration 90 nM)
Procedure, shortened: as §1

[5] = system: RXRa homodimer (NR concentration 180 nM)
Procedure, shortened: as §1

[6] = system: THRa:RXRa (NR concentration 90 nM, RXRa partner concentration 90 nM)
Procedure, shortened: as §1

[7] = system: THRa homodimer (NR concentration 90 nM)
Procedure, shortened: as §1

[8] = system: VDR homodimer (NR concentration 270 nM)
Procedure, shortened: as §1

Row | Sequence | PBM binding z-score [1] | PBM binding z-score [2] | PBM binding z-score [3] | PBM binding z-score [4] | PBM binding z-score [5] | PBM binding z-score [6] | PBM binding z-score [7] | PBM binding z-score [8]
1 | TAGCCTAGGTCAGATCGGGCCAGTAGACGCTATA | 1.76 | 2.74 | 3.37 | -0.78 | 1.2 | 3.76 | -0.385 | -0.53
2 | CCTACTGGGCCAAAGGTCATTGGTTCCAATGCTC | 4.8 | 5.8 | 4.77 | 0.919 | 6.11 | 3.37 | 0.894 | 2.85
3 | CCGACTCGGGCAAAGGTTACCATACTCAGTACGA | 2.04 | 3.36 | 1.68 | 0.702 | 3.21 | 1.6 | -0.126 | -0.375
4 | CCTACTGGGCCGAAAAGGTCATTGATGCCGATAA | 4.31 | 4.56 | 3.89 | 0.386 | 4.95 | 3 | 0.639 | 2.13
5 | TTACCAAGGTGAAGGTCGTTGCTCCCTCTGTAGA | 2.04 | 1.25 | 1.15 | 0.573 | 1.59 | 2.37 | 1.06 | 1.43
6 | CGAACGAGGGCATGAGCTGATAGCAAATGCCGAT | 0.6 | 1.19 | 1.39 | 1.96 | 1.06 | 1.15 | -0.325 | 0.803
7 | CTCGAAAGGTCGGTTGAAGTGAGTATACGGATAA | 1.72 | 2.38 | 2.65 | 0.742 | 1.98 | 1.42 | 0.13 | 0.557
8 | CCTACTGGGCCAAAGGTCATTCATTCCAATGCTC | 4.47 | 5.99 | 4.7 | 1.65 | 6.93 | 3.3 | 1.06 | 3.3
9 | GATACAGGGTCAGCTAGAGGCCAGAGTGTGGAAA | 3.67 | 6.74 | 4.74 | 1.34 | 4.41 | 3.15 | 0.703 | 0.787
10 | TCTAGTTGGTCACGGAGGTCACAGACGACGGGTA | 4.64 | 4.79 | 4.98 | 1.02 | 5.24 | 3.72 | 2.35 | 2.78
11 | CCTCGGAGGACAGAAGGGCAGAGCTGTCCGCTTT | 0.947 | 0.328 | 0.965 | -0.318 | -0.72 | -0.248 | -1.05 | -0.623
12 | CCTACTGAGCCAAAAAGGTCATTGATGCCGATAA | 4.22 | 4.3 | 4.1 | 1.49 | 5.03 | 2.86 | 1.05 | 2.73
13 | TGAATGAGGTTAAAGATCCGGGAACGTGGCGTCG | 0.578 | 1.5 | 1.05 | 1.22 | 2.61 | 2.12 | 0.411 | 0.437
14 | ATCGAAAGGTCGAAGGTTAGTATACCCACCCGAA | 2.72 | 4.38 | 3.94 | 1.41 | 5.38 | 2.19 | 0.185 | 0.865
15 | TCTGCTAGGTCAACGATGATCAGCTAATCTGCTA | 2.72 | 3.81 | 4.38 | 1.04 | 2.78 | 2.64 | 0.449 | -0.153
16 | AGAACGAGCGCACGCTGAGTTGATAGCAGAGTAG | -1.25 | -0.476 | -0.51 | -0.346 | -0.489 | -0.752 | -1.21 | -0.599
17 | AGTCAAAGTTCATCTAGGTAACGCAAGATATGCT | 3.95 | 5.4 | 6.01 | 4.76 | 4.57 | 3.08 | 0.274 | 5.06
18 | CGTCCAAGATCAATGCTAGGTCAGTGAAAGCATT | 2.31 | 1.93 | 1.33 | 0.097 | 0.272 | 1.75 | 0.486 | 0.299
19 | CGTCCCAGGTCATAGGAGGTCAGTGAAGACAGAT | 4.84 | 5.47 | 5.84 | 2.74 | 4.75 | 4.89 | 3.13 | 3.59
20 | TCTTGTAGATCAATAGAGGTTAAGTAAGTGCGCT | 1.37 | 0.902 | 0.6 | 0.824 | 1.49 | 3.1 | -0.295 | 0.563
21 | CCTCGGAGGACAACAGTAGGTCAGAGCTGCCAGA | 2.54 | 1.94 | 2.24 | 0.271 | 0.593 | 1.67 | 0.256 | -0.109
22 | CCTTACGGGTCACTGACAGGTTATGGCATTTGGA | 3.41 | 5.79 | 4.82 | 1.85 | 5.22 | 2.9 | 0.174 | 0.887
23 | TCAAATAGGTAAATGCTAGGTGAAAGTCCGATCT | 0.514 | 0.401 | 0.304 | 1.84 | 1.06 | 1.38 | 0.625 | 0.251
24 | GCGACTGGGGCGAAGCAGGTTACCATAAGGTTGG | 0.22 | -0.0926 | -0.296 | -1.11 | 0.0577 | 1.5 | -0.185 | -0.569
25 | ATATGTAGGGTATCGGGTCATTCAGTTTGCGCAT | 2.99 | 2.43 | 1.97 | 1.43 | 2.76 | 3.07 | 2.69 | 3.81
26 | TCGAGTAGATTACCAATGGGGCATTCAGCTTTCT | -0.458 | -0.531 | -0.494 | 0.278 | -0.304 | -0.599 | -0.825 | -0.571
27 | CGAACTAGGTCATCCAGGACAGTAAATACATTGA | 2.98 | 4.05 | 4.72 | 2.51 | 2.89 | 3.58 | 2.2 | 2.45
28 | ATACCAAGGTGAGCGTGAGGTCGTTGATACTAAC | 2 | 2.92 | 1.6 | 0.221 | 2.01 | 3.8 | 2.51 | 2.3
29 | GCCTGTAGATCAAGGTTAAGAAAGACTAAGCTAA | 0.243 | 0.329 | 0.0689 | 0.0892 | 0.822 | 1.14 | -0.419 | -0.568
